The values that follow come from PubChem BioAssay AID2825 (Sanford-Burnham Center for Chemical Genomics, 2010).

Screen size: about 330,000 compounds; about 1,300 (0.39%) were called active.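 How the source made its calls: active means inhibition of 50% or more; inactive means inhibition below 50%.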 The list comes from a sample in which actives are over-represented; it also holds similar structures and randomly drawn compounds.

The nature of this experiment: blockers of yeast NLRP3/ASC/caspase-1 reporter – luminescence, uHTS, primary screen (AID 2825).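 Further: plate controls were induced DMSO wells for no effect and uninduced yeast grown without galactose for full effect.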 The note with it: Yeast reconstituted NLRP3/ASC/caspase-1, beta-gal luminescence, 24 h; at 10 µM; hits give high values.
In the case of `O=C1C=C(c2ccc(Cl)cc2)C(=O)N1Nc1ccccc1`, the inhibition was 74.6% (active).
In the case of `COc1ccc(-c2n[nH]c3c2CN(C(=O)c2ccc(F)cc2)CC3)cc1` it was 19% (inactive).
The value for `CC[C@@H](C)[C@H](NC(=O)CCc1c(C)c2cc3c4c(oc3c(C)c2oc1=O)CCCC4)C(=O)O` was 17.7% (inactive); that for `Cc1ccccc1S(=O)(=O)Cc1ccc(C(=O)NCCN2CCCCC2C)o1` (stereo not drawn) was 13.3% (inactive); that for `Cc1ccc2cccc(S(=O)(=O)N3CCN(c4ccccc4F)CC3)c2n1` was 50.5% (active).
In the case of `CC(NC(=O)c1cc2cc(Cl)ccc2oc1=N)c1ccccc1` (stereo not drawn) it was 14.4% (inactive).
As for `CC(OC(=O)c1cc2ccccc2[nH]1)C(=O)N(C)c1ccccc1` (stereo not drawn), the inhibition is -0.144% (inactive).
With `CN(C)/C=C1/Nc2ccccc2C1=O`, the inhibition is 12% (inactive).
As to `CC1(C)Cc2c(sc3nc(SCC(=O)NCc4ccccc4)n(-c4ccccc4)c(=O)c23)CS1`, the inhibition was -8.33% (inactive).
For the molecule `Cc1ccc(-c2cn(S(=O)(=O)c3cccc([N+](=O)[O-])c3)nc2N)cc1`, the inhibition was -10.8% (inactive).
With `CC1CCN(c2oc(-c3ccccc3F)nc2C#N)CC1`, the inhibition is 26.9% (inactive).
On to `COCCCNC(=O)/C=C/c1ccc(OCc2c(F)cccc2Cl)cc1`, for which the inhibition was 50.9% (active).
Take `O=C1Nc2ccccc2/C1=C/c1ccnc2ccccc12`: the inhibition was 17.6% (inactive).
On to `O=C(Oc1cccc(O)c1)C1CCCCC1`, for which the inhibition was 9.17% (inactive).
Turning to `CCN(CC)C(=O)CSc1ncnc2c1cnn2-c1ccccc1`, the inhibition was 35.5% (inactive).
In the case of `Cc1ccc(C(c2sc3nc(C)nn3c2O)N2CCN(c3ccccc3)CC2)cc1` (stereo not drawn), the inhibition is -2.77% (inactive).
`Cc1cccc(C(=O)OC(C)C(=O)NC2CCCc3ccccc32)c1O` (stereo not drawn): the inhibition was 11.6% (inactive).
For `O=C(CNC(=O)c1ccc(Br)o1)Nc1ccccc1`, the inhibition was 22.4% (inactive).
For the molecule `N#C/C=C(/c1ccc(F)cc1)N1CCOCC1`, the inhibition was 6.72% (inactive).
Regarding `Cc1ccccc1N1CCN(S(=O)(=O)c2ccc3ccccc3c2)CC1`, the inhibition was 2.32% (inactive).
With `COc1cc(NC(=O)c2cc([N+](=O)[O-])ccc2Br)ccc1NC(=O)c1ccco1`, the inhibition is 20.7% (inactive).
Regarding `CCOC(=O)c1c(C)[nH]c(C(=O)OCC(=O)c2ccc(OC)cc2OC)c1C`, the inhibition is 22.6% (inactive).
In the case of `CCCN(CCc1ccccc1)C1CCc2c(O)cccc2C1` (stereo not drawn) it was 22.2% (inactive).
On to `O=C(Nc1ccccc1C(F)(F)F)c1cc(-c2ccc(O)cc2)on1`, for which the inhibition was 32% (inactive).
In the case of `CC(C)C(=O)Nc1ccc2c(c1)oc1ccccc12` it was 56.7% (active); in that of `Cn1c(N)c(C(=O)COC(=O)c2cccc(S(=O)(=O)N3CCOCC3)c2)c(=O)n(C)c1=O`, 3.26% (inactive).
Regarding `O=C(CSc1nnc(-c2ccccc2O)o1)NC1CCCCC1`, the inhibition was 35.2% (inactive).
Regarding `N#Cc1nc(COc2ccc(-c3ccccc3)cc2)oc1NCc1cccnc1`, the inhibition is 2.98% (inactive).
Turning to `CC(C)Sc1ncnc2c1cnn2-c1ccccc1`, the inhibition was 50.5% (active).
The value for `COC(=O)c1ccc(S(=O)(=O)NCc2ccccc2)n1C` was 14.2% (inactive); that for `CN(c1ccccc1)S(=O)(=O)c1ccc2[nH]c(=O)[nH]c2c1` was 25.4% (inactive); that for `Cc1cc(C(=O)COc2ccccc2Cl)c(C)n1C1CC1` was 21.7% (inactive).
The value for `CCOC(OCC)c1ccc(/C=C\c2nccc(N)n2)cc1` was 14.7% (inactive); that for `CC1CC(C)CN(S(=O)(=O)c2cccc3nonc23)C1` (stereo not drawn) was 25% (inactive).
As to `Cc1ccc(C)c(N2CCN(C(=O)Cn3ncn4cccc4c3=O)CC2)c1`, the inhibition was -5.29% (inactive).
Take `CCOC(=O)c1c(C)[nH]c(C(=O)COc2ccc3c(c2)OCO3)c1C`: the inhibition is 79.9% (active).
In the case of `Cc1ccc(-c2nnc(Nc3ccc(C(=O)N(C)C)cc3)c3ccccc23)cc1S(N)(=O)=O`, the inhibition is 15.1% (inactive).
The value for `COc1cc(OC)cc(-c2cc3nc(C4CCN(C(=O)OC(C)(C)C)CC4)cc(=O)n3[nH]2)c1` was 18.1% (inactive); that for `Cc1ccc(CSc2nsc(C)c2C#N)cc1` was 63.5% (active).
As for `CN(C)CCCNC(=O)/C=C/c1ccc(OCc2c(F)cccc2Cl)cc1`, the inhibition is 20.8% (inactive).
Consider `Cc1[nH]c(=O)c(C(=O)/C=C/c2ccccc2)c2c1CCCC2`, for which the inhibition was 28.3% (inactive).
For the molecule `O=C(NC(=S)Nc1ncccn1)c1ccccc1Br`, the inhibition was 6.12% (inactive).
Take `CCN1CCN(c2sc(S(C)(=O)=O)nc2S(=O)(=O)c2ccc(Cl)cc2)CC1`: the inhibition was 2.79% (inactive).
For `O=C(c1ccncc1)N1CCN(S(=O)(=O)c2cc(C(F)(F)F)cc(C(F)(F)F)c2)CC1`, the inhibition is 6.83% (inactive).
In the case of `Cn1c(=NC(=O)c2ccco2)sc2cccc(F)c21`, the inhibition was 51% (active).
As to `COc1ccccc1C(=O)Nc1ccc(NC(=O)c2ccco2)c(C)c1`, the inhibition was 50.8% (active).
Take `COc1cc(NC(=O)C2=CC(c3ccco3)=NS(=O)(=O)N2C)cc(OC)c1OC`: the inhibition is 2.53% (inactive).
Regarding `O=[N+]([O-])c1c(NCCO)cc(Sc2nc3ccccc3s2)c2nonc12`, the inhibition was 55.2% (active).
In the case of `C#CCN1CC(C)/C(=N/O)CC1C` (stereo not drawn), the inhibition is 8.21% (inactive).
Turning to `CCOc1ccc(OCC)c(-c2c(=O)n(OCc3ccc(Cl)cc3)c3ccccc3[n+]2[O-])c1`, the inhibition was 3.29% (inactive).
Turning to `CCCn1nc(C(=O)N2CCCc3ccccc32)c2ccccc2c1=O`, the inhibition is 12.6% (inactive).
For the molecule `O=C(CCC(=O)c1cccs1)Nc1nc2ccccc2s1`, the inhibition is 3.03% (inactive).
`CCn1c(=S)sc2c(=O)n(CC(=O)Nc3ccc(OC)cc3)c(C)nc21`: the inhibition is 18.2% (inactive).
As for `O=C(OCc1cc2ccccc2[nH]c1=O)c1cccnc1`, the inhibition was 11.2% (inactive).
`Nc1c(-c2cccc(Cl)c2)cnn1-c1cccc([N+](=O)[O-])c1`: the inhibition was 50.4% (active).
The value for `Cc1cccc(N=C2SC(C)CN2C(=O)CN2C(=O)NC3(CCCC3)C2=O)c1` (stereo not drawn) was -3.71% (inactive).
In the case of `CCCn1c(SCC(=O)Nc2ccc(C)c(S(=O)(=O)N3CCOCC3)c2)n[nH]c1=O`, the inhibition was 4.23% (inactive).
The value for `CCC(=O)c1cc(F)ccc1OCC(=O)Nc1ccc2c(c1)OCCO2` was 26.6% (inactive).
